The record followed here is PubChem BioAssay (EPA / NIEHS).

As a reminder, the AC50 is the concentration at which the activity in the assay is half-maximal.

Molecules are shown by their SMILES. Results filed as inconclusive are left out. Active and inactive are the calls of the source. Rule for the calls: active = hit-call score of the fitted dose curve at least 0.9, where 1 is the maximum; inconclusive = response in the unintended direction; inactive = score below 0.9.

The target in the experiment is PGR (gene 5241) (UniProt P06401). The experiment can be described thus: NVS_NR_hPR: NovaScreen (NVS) Nuclear Receptor Binding Assay for human Progestron Receptor (PR) (AID 2283360).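 Note: active means loss of bound radioligand signal versus DMSO baseline.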 The procedure: NVS_NR_hPR is a biochemical, single-readout assay that uses extracted gene-proteins from T47D in a cell-free assay. Measurements were taken 18 hours after chemical dosing in a 96-well plate.NVS_NR_hPR is one of one assay component(s) measured or calculated from the NVS_NR_hPR assay. It is designed to make measurements of radioligand binding, a form of binding reporter, as detected with scintillation counting signals by Lysate-based radiodetection technology.Data from the assay component NVS_NR_hPR was analyzed into 1 assay endpoint. This assay endpoint, NVS_NR_hPR, was analyzed in the positive analysis fitting direction relative to DMSO as the negative control and baseline of activity. Using a type of binding reporter, loss-of-signal activity can be used to understand changes in the binding as they relate to the gene PGR. Furthermore, this assay endpoint can be referred to as a primary readout, because the performed assay has only produced 1 assay endpoint. To generalize the intended target to other relatable targets, this assay endpoint is annotated to the nuclear receptor intended target family, where the subfamily is steroidal.
Chain of PGR (gene 5241) (P06401 whole entry, looked up): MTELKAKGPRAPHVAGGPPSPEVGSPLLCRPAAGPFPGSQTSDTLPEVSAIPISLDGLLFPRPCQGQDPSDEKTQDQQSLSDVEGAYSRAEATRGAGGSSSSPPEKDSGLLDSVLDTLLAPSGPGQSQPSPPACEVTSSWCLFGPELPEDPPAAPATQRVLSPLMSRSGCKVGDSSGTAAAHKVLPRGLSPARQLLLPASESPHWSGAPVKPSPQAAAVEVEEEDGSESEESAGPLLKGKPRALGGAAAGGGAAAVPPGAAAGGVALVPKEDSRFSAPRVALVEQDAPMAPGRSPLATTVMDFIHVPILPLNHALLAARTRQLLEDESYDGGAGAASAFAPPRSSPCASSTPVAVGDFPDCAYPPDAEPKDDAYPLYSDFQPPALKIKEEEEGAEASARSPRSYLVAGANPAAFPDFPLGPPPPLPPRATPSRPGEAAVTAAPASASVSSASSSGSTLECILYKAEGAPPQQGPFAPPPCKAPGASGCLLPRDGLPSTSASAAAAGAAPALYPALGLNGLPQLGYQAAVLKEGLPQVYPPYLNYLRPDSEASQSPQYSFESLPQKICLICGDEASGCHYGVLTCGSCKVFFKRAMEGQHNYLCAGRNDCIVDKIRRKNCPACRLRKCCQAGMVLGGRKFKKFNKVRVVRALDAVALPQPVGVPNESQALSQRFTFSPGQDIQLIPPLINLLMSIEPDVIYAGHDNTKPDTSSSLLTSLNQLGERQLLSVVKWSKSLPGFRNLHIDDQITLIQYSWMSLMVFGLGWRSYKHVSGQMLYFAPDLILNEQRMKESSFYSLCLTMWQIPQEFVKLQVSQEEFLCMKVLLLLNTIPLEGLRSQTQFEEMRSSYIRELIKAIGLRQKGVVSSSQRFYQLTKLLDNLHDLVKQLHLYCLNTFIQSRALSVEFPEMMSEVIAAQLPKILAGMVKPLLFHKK
Binding assays used specific radioligands (tritiated, iodinated) with non-radioactive competitive displacement ligands in agonist or antagonist protocols (as indicated) and various reference compounds and inhibitors to titrate specific binding to receptors and transporters. Most enzyme assays (CYPs, kinases, phosphatases, proteases, HDACs) used recombinant protein and specific substrates (fluorescence mostly, some colorimetric and radioactive) and inhibitors, followed by a biochemical separation of substrate and product. All assays for the biochemical HTS were initially run in duplicate at a single concentration (10 uM for CYP450 assays and 25 uM for all others). […] Each assay was run with positive and negative controls, and concurrent controls on every plate. The follow-up (secondary) screen tested active chemical-pairs in concentration series, as well as a few additional assays not tested in the primary screen, some selected negative inactives, and several cases re-run in the concentration series for confirmatory purposes.
Regarding `CCCCCCCCN(C)CCCCCCCC`, the compound was called inactive.

With `CC1=CC(=O)/C(=C(/C)O)C(=O)O1`, the compound was classed as inactive.

For `Cc1c2ccccc2c(C)c2c1ccc1ccccc12`, the AC50 was 15.6 µM (active).

Turning to `O=C(O)Cc1cc(I)c(Oc2ccc(O)c(I)c2)c(I)c1`, the AC50 was 6.44 µM (active).

Regarding `CCCCCCCCCCCCO`, the result was inactive.

Turning to `CCN(Cc1cccnc1)C(=O)c1cccc(Cl)c1[C@]1(C)C(=O)N(Cc2ccc(OC)cc2OC)c2ccc(Cl)cc21`, the AC50 is 9.73 µM (active).

Regarding `CC(C)(O)c1ccc(CNC(=O)c2cccnc2Oc2ccc3nonc3c2)cc1`, the compound was called inactive.

Regarding `CCCC(=O)OCCC(C)C`, the AC50 was 17.2 µM (active).

Regarding `CC/C(=C(/CC)c1ccc(O)cc1)c1ccc(O)cc1`, the call was inactive.

Regarding `CCCCOC(=O)c1ccc(O)cc1`, the compound was classed as inactive.

In the case of `Cc1cc(F)ccc1-c1cc(N2CC[C@@H](O)[C@H]2CO)ncc1N(C)C(=O)C(C)(C)c1cc(C(F)(F)F)cc(C(F)(F)F)c1`, the AC50 is 0.401 µM (active).

Turning to `CC(C)(c1cc(Br)c(O)c(Br)c1)c1cc(Br)c(O)c(Br)c1`, the half-maximal activity concentration (AC50) is 23.9 µM (active).

On to `Cc1ncc(CO)c(CO)c1O`, for which the AC50 is 16.9 µM (active).

With `CC(C)(C)c1cc(/C=C2\SC(N)=NC2=O)cc(C(C)(C)C)c1O`, the compound was classed as inactive.

For the compound `COCC(C)OCC(C)OCC(C)O` (stereo not drawn), the result was inactive.

As to `CN1C(=O)CC[C@H]1c1cccnc1`, the compound was classed as inactive.

With `CC[C@@H]1C[C@H](N(Cc2cc(C(F)(F)F)cc(C(F)(F)F)c2)C(C)=O)c2cc(C(F)(F)F)ccc2N1C(=O)OC(C)C`, the call was inactive.

As to `CN(C)C(=O)C1(N2CCCCC2)CCN(CC[C@@]2(c3ccc(Cl)c(Cl)c3)CN(C(=O)c3ccccc3)CCO2)CC1`, the compound was called inactive.

`CN(C[C@@H](CC[N+]12CCC(C3CCCCC3)(CC1)CC2)c1ccc(Cl)c(Cl)c1)C(=O)c1cc(C(F)(F)F)cc(C(F)(F)F)c1`: the call was inactive.

`CC1(C)NC(=O)N(c2ccc([N+](=O)[O-])c(C(F)(F)F)c2)C1=O`: the AC50 is 15.7 µM (active).

For `Clc1cc(Cl)c2c(c1)N=C1CCCCCN1C2`, the call was inactive.

For the compound `NCc1cccc(C2CCN(C(=O)c3ccc(C#Cc4ccccc4F)o3)CC2)c1`, the result was inactive.

With `C[C@]12CC[C@@H]3c4ccc(O)cc4CC[C@H]3[C@@H]1CCC2=O`, the AC50 was 0.159 µM (active).
